Assays:
[1] = test system: Vero E6 infected with SARS-CoV-2; assay: morphology score (similarity to uninfected cells); higher = more like uninfected cells; details: 24 h
[2] = test system: Vero E6 infected with SARS-CoV-2; assay: SARS-CoV-2 infection rate relative to infected DMSO; higher = more infection, active = 60 or less; details: 24 h

Row | Structure (SMILES) | morphology score [1] | SARS-CoV-2 infection rate [2]
1 | CN(C)CCN1C(=O)c2cccc3cc(NC(N)=O)cc(c23)C1=O [unbs-5162] (10 µM) | 0.115 | 102% (inactive)
2 | Cc1c(C(=O)NCCCO)cnn1-c1nc(-c2cccc(C(F)(F)F)c2)cs1 (10 µM) | 0.107 | 97.5% (inactive)
3 | CN(C)Cc1cccc(N=C(c2ccccc2)c2c(O)[nH]c3cc(C(=O)N(C)C)ccc23)c1 (10 µM) | -0.271 | 112% (inactive)
4 | CN1C[C@H](C(=O)N[C@]2(C)O[C@@]3(O)[C@@H]4CCCN4C(=O)[C@H](Cc4ccccc4)N3C2=O)C[C@@H]2c3cccc4[nH]cc(c34)C[C@H]21 [dihydroergotamine] (10 µM) | -0.0107 | 104% (inactive)
5 | CCc1cn([C@H]2C[C@H](O)[C@@H](CO)O2)c(=O)[nH]c1=O [edoxudine] (10 µM) | 0.0361 | 108% (inactive)
6 | CC(C)C[C@H](NC(=O)CNC(=O)c1cc(Cl)ccc1Cl)B1OC(=O)C(CC(=O)O)(CC(=O)O)O1 (0.833333 µM) | -0.0464 | 108% (inactive)
7 | O=C1N=C2SCCN2C(=O)C1Cc1ccc(Cl)cc1 (centres undefined) [nuclomedone] (10 µM) | 0.238 | 99% (inactive)
8 | CCOC(=O)[C@@H](C)Oc1ccc(Oc2nc3ccc(Cl)cc3o2)cc1 [fenoxaprop-p-ethyl] (10 µM) | -0.0825 | 106% (inactive)
9 | CC(C)c1ccc(NC(=O)Cn2cnc3c2c(=O)n(C)c(=O)n3C)cc1 (10 µM) | 0.0452 | 109% (inactive)
10 | Cc1nc2c(c(=O)[nH]1)CSCC2 (10 µM) | 0.0297 | 114% (inactive)
11 | O=C(c1ccc(Cl)cc1)N(Cc1ccccc1)C1CCCCC1 (10 µM) | -0.00245 | 103% (inactive)
12 | Oc1cc(O)c2cc(O)c(-c3cc(O)c(O)c(O)c3)[o+]c2c1 [delphinidin] (10 µM) | 0.115 | 98.5% (inactive)
13 | O=C(O)c1cc(O)c2c3nc4ccccc4oc-3cc(=O)c2n1 [pirenoxine] (10 µM) | 0.0951 | 102% (inactive)
14 | CO[C@@H]1[C@@H](O[C@@H]2O[C@H](C)[C@@H](O[C@H]3C[C@@](C)(O)[C@@H](OC(=O)CC(C)C)[C@H](C)O3)[C@H](N(C)C)[C@H]2O)[C@@H](CC=O)C[C@@H](C)[C@@H](O)/C=C/C=C/C[C@@H](C)OC(=O)C[C@H]1OC(C)=O [josamycin] (10 µM) | -0.0313 | 113% (inactive)
15 | COc1cc(/C=C/C(=O)CC(=O)/C=C/c2ccc(O)c(OC)c2)ccc1O [curcumin] (10 µM) | 0.548 | 61.5% (inactive)
16 | N[C@@H](Cc1c[nH]c2ccccc12)C(=O)O [tryptophan] (10 µM) | -0.124 | 100% (inactive)
17 | CC(C)NCC(O)c1ccc(N)c(C#N)c1 (centres undefined) [cimaterol] (10 µM) | -0.059 | 104% (inactive)
18 | Cc1ccccc1N1CCN(CCc2nnc3n2CCCC3)CC1 [dapiprazole] (10 µM) | 0.109 | 87.5% (inactive)
19 | N=C(N)NC(=N)NCCc1ccccc1 [phenformin] (10 µM) | 0.0321 | 110% (inactive)
20 | Fc1ccc(-c2nc3n(c2-c2ccncc2)CCS3)cc1 (10 µM) | 0.209 | 94% (inactive)
21 | C#C[C@]1(O)CC[C@H]2[C@@H]3CCc4cc(O)ccc4[C@H]3CC[C@@]21C (10 µM) | 0.128 | 102% (inactive)
22 | CN(C)CC[C@@](O)(c1ccccc1)c1ccccc1Cl [clofedanol] (10 µM) | -0.0705 | 110% (inactive)
23 | CC(=O)Nc1ccc(OC(C)=O)cc1 [diacetamate] (10 µM) | 0.116 | 99.5% (inactive)
24 | C=CCNc1nc(NCC=C)nc(N2CCN(C(c3ccc(F)cc3)c3ccc(F)cc3)CC2)n1 [almitrine] (10 µM) | 0.136 | 101% (inactive)

Row | Structure (SMILES) | morphology score [1] | SARS-CoV-2 infection rate [2]
25 | O=C(Cc1ccc(-c2ccc(OCCN3CCOCC3)cc2)cn1)NCc1ccccc1 (10 µM) | -0.5 | 112% (inactive)
26 | COCCOC(=O)C1=C(C)NC(C)=C(C(=O)OC/C=C/c2ccccc2)C1c1cccc([N+](=O)[O-])c1 (centres undefined) [cilnidipine] (10 µM) | 0.171 | 95% (inactive)
27 | CO[C@@]1(NC(=O)Cc2cccs2)C(=O)N2C(C(=O)O)=C(COC(N)=O)CS[C@@H]21 [cefoxitin] (10 µM) | 0.228 | 100% (inactive)
28 | CN(C)[C@@H](CCOc1cccc2ccccc12)c1ccccc1 [dapoxetine] (10 µM) | 0.467 | 76% (inactive)
29 | CC(C)C[C@H](NC(=O)[C@@H](Cc1c[nH]c2ccccc12)NC(=O)[C@H](Cc1ccc(O)cc1)NC(=O)[C@H](CO)NC(=O)[C@H](Cc1c[nH]c2ccccc12)NC(=O)[C@H](Cc1c[nH]cn1)NC(=O)[C@@H]1CCC(=O)N1)C(=O)N[C@@H](CCCNC(=N)N)C(=O)N1CCC[C@H]1C(=O)NCC(N)=O [triptorelin] (10 µM) | -0.0195 | 110% (inactive)
30 | CC(=O)/N=c1/sc(S(N)(=O)=O)nn1C [methazolamide] (10 µM) | -0.0286 | 105% (inactive)
31 | CCc1nc2c(C)nc(C)cc2n1-c1ccc(CCNC(=O)NS(=O)(=O)c2ccc(C)cc2)cc1 [grapiprant] (10 µM) | 0.243 | 93.5% (inactive)
32 | N#CC(c1ccnc(OCc2ccc(CN3CCOCC3)cc2)n1)c1nc2ccccc2s1 (centres undefined) (10 µM) | 0.195 | 99.5% (inactive)
33 | CCc1ccc(CCOc2ccc(CC3SC(=O)NC3=O)cc2)nc1 (centres undefined) [pioglitazone] (10 µM) | 0.077 | 110% (inactive)
34 | C/C(=C\c1ccc(C(=O)O)cc1)c1ccc2c(c1)C(C)(C)CCC2(C)C (10 µM) | -0.0726 | 102% (inactive)
35 | C[C@H]1[C@H](OC(=O)CCC(=O)O)O[C@@H]2O[C@@]3(C)CC[C@H]4[C@H](C)CC[C@@H]1[C@@]24OO3 [artesunate] (0.833333 µM) | 0.157 | 97% (inactive)
36 | O=C(c1cccc(Br)c1)N1CCC(N2CCCC2)CC1 (10 µM) | -0.00696 | 106% (inactive)
37 | CC(C)(CO)Cc1cc(C(C)(C)C)c(O)c(C(C)(C)C)c1 (10 µM) | -0.127 | 108% (inactive)
38 | C[C@]12CC[C@H](O)CC1=CC[C@@H]1[C@@H]2CC[C@]2(C)C(c3cccnc3)=CC[C@@H]12 [Abiraterone (CB-7598)] (10 µM) | -0.0295 | 115% (inactive)
39 | CN1CCC2=C(C1)C(c1ccccc1)c1ccccc12 (centres undefined) [phenindamine] (10 µM) | -0.171 | 112% (inactive)
40 | CNCC(O)c1ccc(OC(=O)C(C)(C)C)c(OC(=O)C(C)(C)C)c1 (centres undefined) [dipivefrine] (10 µM) | 0.127 | 89.5% (inactive)
41 | Cc1cccc(C(C)c2c[nH]cn2)c1C (centres undefined) [medetomidine] (10 µM) | -0.0614 | 102% (inactive)
42 | C[C@H](N[C@@H](CCc1ccccc1)C(=O)O)C(=O)N1CCC[C@H]1C(=O)O [enalaprilat] (10 µM) | -0.0398 | 107% (inactive)
43 | CC(C)(C)c1ccc(C(O)CCCN2CCC(C(O)(c3ccccc3)c3ccccc3)CC2)cc1 (centres undefined) [terfenadine] (10 µM) | 0.133 | 96% (inactive)
44 | CC(C)N(CCCNC(=O)Nc1ccc(C(C)(C)C)cc1)C[C@H]1O[C@@H](n2ccc3c(N)ncnc32)[C@H](O)[C@@H]1O (10 µM) | -0.157 | 108% (inactive)
45 | C[C@]12CC[C@H](O)C[C@H]1CC[C@@H]1[C@@H]2C[C@@H](O)[C@]2(C)[C@@H](C3=CC(=O)OC3)CC[C@]12O [digoxigenin] (0.833333 µM) | -0.000579 | 99.5% (inactive)
46 | C[N+](C)(C)CC#CCN1CCCC1=O [oxotremorine-M] (10 µM) | 0.0604 | 89.5% (inactive)
47 | Cn1cc(-c2ccc3nnc(C(F)(F)c4ccc5ncccc5c4)n3n2)cn1 (10 µM) | 0.39 | 95.5% (inactive)

— the supplement of paper PMC13380429
